Data from PubChem BioAssay AID504332 (National Center for Advancing Translational Sciences (NCATS), 2011).
Hit rate of the full screen: of about 350,000 compounds, about 31,000 (8.9%) were called active. Inconclusive results (about 15%) are left out. The sample holds actives, similar compounds and a random draw of the others, so the mix is not that of the screen. Values without a mark were called inactive. The call rests on the fitted dose curve; in most records, active means well fitted inhibition curve with a large enough effect; inconclusive means small, poorly fitted or top-dose-only effect; inactive means no such curve, though single readings can be large or run the other way.

The molecules below were run against Histone-lysine N-methyltransferase EHMT2 (Homo sapiens) (UniProt Q96KQ7) (assay: qHTS Assay for Inhibitors of Histone Lysine Methyltransferase G9a). Conditions: G9a H3K9 monomethylation, AlphaScreen, 2 h; series mostly up to 59 µM; activity, negative = inhibition: at the top concentration.
Sequence of Histone-lysine N-methyltransferase EHMT2 (Homo sapiens) (Q96KQ7 913-1193 limits assumed): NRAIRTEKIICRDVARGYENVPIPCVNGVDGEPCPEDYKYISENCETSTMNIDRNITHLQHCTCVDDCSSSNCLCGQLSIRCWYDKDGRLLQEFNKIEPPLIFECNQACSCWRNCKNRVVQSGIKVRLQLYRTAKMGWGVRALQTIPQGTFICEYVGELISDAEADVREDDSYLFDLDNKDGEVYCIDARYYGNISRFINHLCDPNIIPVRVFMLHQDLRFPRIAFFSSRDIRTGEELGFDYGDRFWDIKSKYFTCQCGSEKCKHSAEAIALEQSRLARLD
Summary of the method: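 Enzyme 20 nM + cpd, 15 min RT; add b-H3K9 pep 500 nM / SAM 20 uM; 2 h RT; anti-H3K9me1 Ab 0.5 ug/mL + SA donor / anti-rabbit acceptor beads 20 ug/mL each, 10 min; AlphaScreen read.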
Further: nearly all actives have a fitted effect of over 75% in size.
On the % scale 0 is the no-effect control and ±100 the full control effect; potency means the concentration at half of the fitted maximal effect.

Row | SMILES | activity, negative = inhibition | Potency
1 | CCc1ccc(NC2Nc3cc(C)nn3S2)cc1 (centres undefined) |  | 1 µM (active)
2 | Cc1nc(-c2ccccc2)sc1-c1nnc(C2CC2)o1 | 103% [at 102 µM] | 
3 | O=C(Cc1ccccc1)NC(=S)Nc1ccc(N2CCCCC2)cc1 |  | 7.94 µM (active)
4 | CCOc1cccc2c1N[C@@H](c1ccc(C(=O)O)cc1)[C@H]1CC=C[C@@H]21 |  | 4.47 µM (active)
5 | COc1ccc(NC(=O)COC(=O)Cn2c(C)nc3ccccc32)cc1OC | -1.35% [at 102 µM] | 
6 | COc1ccc(OCC(=O)NCCc2ccc(S(N)(=O)=O)cc2)cc1 | -7.3% | 
7 | CCN1CCN(c2cc3nc(C)n(Cc4ccccc4)c(=O)c3cc2NC(=O)c2ccccc2F)CC1 |  | 35.5 µM (active)
8 | CCOc1ccccc1NC(=O)C1=C(C)Nc2ncnn2C1c1ccc(NC(C)=O)cc1 (centres undefined) | 14.9% | 
9 | O=C(COC(=O)CNS(=O)(=O)c1ccc(F)c(F)c1F)NC1CCCC1 | -25.7% [at 102 µM] | 
10 | O=C(Nc1ccccc1N1CCCC1)c1ccc(F)c(S(=O)(=O)N2CCOCC2)c1 | -5.62% [at 0.501 µM] | 
11 | CCOC(=O)C(C)n1cnc2c(nnn2-c2ccc(F)cc2)c1=O (centres undefined) | 13.5% [at 102 µM] | 
12 | C[C@H](OC(=O)n1ccnc1)[C@@H]1O[C@@]2(C)CCC[C@@H]1O2 | 9.09% [at 0.501 µM] | 
13 | CCCCc1cc(=O)oc2cc(C)cc(OCc3nn[nH]n3)c12 | 17.7% | 
14 | Cc1ccc(S(=O)(=O)N2CCN(Cc3cccc(C)c3O)CC2)cc1 | 12.4% | 
15 | CC(=O)c1c(C)oc2ccc(NS(=O)(=O)c3ccc(C(=O)O)cc3)cc12 | 1.03% | 
16 | Cc1cccc(C)c1NC(=O)COC(=O)c1c(C)nn(-c2ccccc2)c1C |  | 11.2 µM (active)
17 | Cn1c(COc2ccccc2C(C)(C)C)nc2ccccc21 | -0.125% | 
18 | O=C(c1cnc(Cl)c(Cl)c1)N1CCN(S(=O)(=O)c2ccc(F)cc2)CC1 | 1.49% [at 102 µM] | 
19 | CC1Cc2ccccc2N1C(=O)CSc1nnc(-c2ccc(S(=O)(=O)N3CCCC3)cc2)n1C (centres undefined) | -19.1% | 
20 | O=C1CC2(CCN(C(=O)COc3ccc(F)cc3)CC2)Oc2ccccc21 | -12.9% [at 102 µM] | 

Row | SMILES | activity, negative = inhibition | Potency
21 | COc1ccc(-c2c(C)nn3c(N4CCC(C(=O)NCCC(C)C)CC4)cc(C)nc23)cc1OC | 5.73% | 
22 | Cc1ccc2nc(-c3ccncc3)cc(C(=O)Nc3ccncc3)c2c1 | -0.776% [at 102 µM] | 
23 | CC(CN1CCOCC1)c1ccccc1 (centres undefined) | -32% | 
24 | CCn1cc(NC(=O)Nc2ccc(OC)c(OC)c2)c(C(N)=O)n1 |  | 25.1 µM (active)
25 | Cc1ccc(S(=O)(=O)N2CCC(C(=O)OCC(=O)N(C)c3ccccc3)CC2)cc1C | -20.5% [at 102 µM] | 
26 | Cc1cccc(NC(=O)CSc2nc3c(oc4ccccc43)c(=O)n2-c2ccc(F)cc2)c1 | 4.81% | 
27 | CCOC(=O)c1c(NC(=S)Nc2ccccc2)sc2c1CCN(C)C2 |  | 44.7 µM (active)
28 | C=CCn1c(SCC(=O)NCCCO)nc2sc3c(c2c1=O)CCC3 | 29.7% [at 102 µM] | 
29 | COc1ccc(C)cc1N(C)C(=O)c1c(C)oc2ncnc(N3CCOCC3)c12 | -0.219% | 
30 | COC(=O)c1ccc(C2C(C(=O)Nc3ccccc3)=C(C)Nc3nc4ccccc4n32)cc1 (centres undefined) | -7.28% | 
31 | COc1cccc(-c2nnc3n(CCc4ccccc4)c(=O)c4ccccc4n23)c1O | -23.1% | 
32 | Cc1c(NC(=O)Cc2ccccc2)cccc1-c1nc2cccnc2s1 | -27.2% | 
33 | Cc1ccccc1N1CC(C(=O)Nc2ccc(S(=O)(=O)N3CCCC3)cc2)CC1=O (centres undefined) | 20.1% [at 2.33 µM] | 
34 | Cn1nc(-c2ccccc2)c2cc([N+](=O)[O-])ccc21 | -10.1% [at 102 µM] | 
35 | CC(C)OC(=O)CN1CCN(c2ccc(Cl)cc2)CC1 | 1.33% [at 102 µM] | 
36 | Cc1ccc(/C=C(\C#N)C(=O)Nc2cc(C)ccc2C)cc1 | 1.04% | 
37 | CC(=O)N1CCCc2cc(S(=O)(=O)Nc3ccc(Cl)cc3F)ccc21 | 3.87% | 
38 | c1ccc(-c2noc(-c3cccs3)n2)nc1 | 9.04% | 
39 | Cc1ccccc1-c1nc2cc(NC(=O)c3cccc(OCCC(C)C)c3)ccc2o1 | 0.952% | 
40 | S=C(NC1CCCCC1)NN1CCOCC1 |  | 50.1 µM (active)

Row | SMILES | activity, negative = inhibition | Potency
41 | CCCCNC(=O)C1CCCN(c2nnc(C)c3c(C)n(-c4ccc(Cl)cc4)nc23)C1 (centres undefined) | -11% | 
42 | Cc1ccccc1OCc1nc2c3cnn(-c4ccccc4F)c3ncn2n1 | 13.2% | 
43 | CCCSc1nc2c(c(=O)n(C)c(=O)n2C)n1Cc1ccc(C)cc1 | -1.76% [at 102 µM] | 
44 | CC1(C)O[C@@H]2[C@H](O1)[C@@H](COS(=O)(=O)O)O[C@H]2n1cnc2c(=O)[nH]cnc21 | 9.85% [at 2.33 µM] | 
45 | CCC1=C/C(=C\c2ccc3c(c2)OCO3)C(=O)S1 |  | 11.2 µM (active)
46 | Cc1ccc(F)cc1NC(=O)CCSc1nc(-c2ccco2)cc(C(F)(F)F)n1 | -7.82% | 
47 | Cc1cc(F)ccc1NC1(c2ccccc2)C(=O)c2ccccc2C1=O |  | 14.1 µM (active)
48 | CC(C)(CNC(=O)CNC(=O)C1CCCCC1)N1CCOCC1 | -2.59% [at 12.7 µM] | 
49 | N#Cc1c(N)n(CCOC(=O)c2ccc(Cl)cc2)c2nc3ccccc3nc12 | -6.78% | 
50 | CNC(=O)C1CC(=O)N(c2ccc(OCC(=O)Nc3ccccc3C)cc2)C1 (centres undefined) | -6.25% [at 102 µM] | 
51 | COc1cc(C(=O)Nc2ncccc2C)ccc1OCC(=O)N1CCOCC1 | 19.4% | 
52 | COc1cccc(N2CC(NS(=O)(=O)c3cccs3)CC2=O)c1 (centres undefined) | 4.26% [at 102 µM] | 
53 | CCOC(=O)N1CCN(C(=O)c2ccc(S(=O)(=O)c3ccc(C)cc3)c(NC(C)=O)c2)CC1 | 29.4% [at 0.501 µM] | 
54 | COc1ccc(CC(=O)N/N=C(\C)c2ccccn2)cc1 | -5.58% | 
55 | CCN(CC(=O)Nc1c(F)cccc1F)C(=O)c1ccc(-c2ccccc2)cc1 | 15% [at 102 µM] | 
56 | Cc1cccc(Cn2cnc3c(N)c(C)c(C)cc32)c1 |  | 44.7 µM (active)
57 | CNS(=O)(=O)c1cccc(C(=O)OCCCC(=O)c2ccccc2)c1 | -6.99% [at 12.7 µM] | 
58 | CCOC(=O)c1cc2c(=O)n3ccccc3nc2n(CC2CCCO2)c1=NC(=O)c1ccccc1Br (centres undefined) | 7.77% | 
59 | CCC(=O)N1c2ccccc2CC1C(=O)N1CCN(c2ccccc2)CC1 (centres undefined) | -1.15% | 
